Measured values published in PubChem BioAssay AID1159580 (chemical genetic matrix, 2015).
The whole screen tested about 5,500 compounds, of which about 2,000 (36%) were called active. Roughly 18% stayed inconclusive and do not appear here. Rule as the data show it: active = normalized growth mostly below about 0.91 (no sharp cut-off); inconclusive = no clear call, values can overlap the other calls; inactive = mostly above about 0.92. Some of the results follow.

Assay: chemical genetic growth profiling, strain panel (AID 1159580);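 also: tested at 20 µM; growth read once vehicle control cultures reached saturation at 30 °C; 1 = growth at the plate median or of vehicle wells; lower values mean less growth of the strain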
Details: growth OD

Measured: normalized growth

COc1ccc(C(c2ccc(OC)cc2)C(Cl)(Cl)Cl)cc1
active: S. cerevisiae deletion strains, locus YLR262C, strain YPT6 (second series), hits give low values 0.856
inactive: S. cerevisiae deletion strains, locus YJR043C, strain POL32, hits give low values 0.987 | S. cerevisiae deletion strains, locus YJR075W, strain HOC1, hits give low values 1.01 | S. cerevisiae deletion strains, locus YKL009W, strain mrt4, hits give low values 0.949 | S. cerevisiae deletion strains, locus YKL068W, hits give low values 0.995 | S. cerevisiae deletion strains, locus YKL085W, strain MDH1 (second series), hits give low values 0.999 | S. cerevisiae deletion strains, locus YKL085W, strain MDH1, hits give low values 0.999 | S. cerevisiae deletion strains, locus YKL160W, strain elf1, hits give low values 1 | S. cerevisiae deletion strains, locus YKL190W, strain CNB1, hits give low values 1.01 | S. cerevisiae deletion strains, locus YKR001C, strain vps1, hits give low values 0.966 | S. cerevisiae deletion strains, locus YKR026C, strain gcn3, hits give low values 1.01 | S. cerevisiae deletion strains, locus YKR091W, strain srl3, hits give low values 1.02 | S. cerevisiae deletion strains, locus YLL001W, strain dnm1, hits give low values 1.01 | S. cerevisiae deletion strains, locus YLL026W, hits give low values 1.02 | S. cerevisiae deletion strains, locus YLL041C, strain sdh2, hits give low values 1.02 | S. cerevisiae deletion strains, locus YLR027C, strain aat2, hits give low values 1.02 | S. cerevisiae deletion strains, locus YLR039C, strain RIC1, hits give low values 1.01 | S. cerevisiae deletion strains, locus YLR058C, strain SHM2, hits give low values 0.994 | S. cerevisiae deletion strains, locus YLR102C, strain apc9, hits give low values 0.99 | S. cerevisiae deletion strains, locus YLR221C, strain rsa3, hits give low values 0.981 | S. cerevisiae deletion strains, locus YLR258W, strain gsy2, hits give low values 1.01 | S. cerevisiae deletion strains, locus YLR262C, strain YPT6, hits give low values 1.03 | S. cerevisiae deletion strains, locus YLR268W, strain sec22, hits give low values 0.997 | S. cerevisiae deletion strains, locus YLR320W, strain mms22, hits give low values 0.963 | S. cerevisiae deletion strains, locus YLR330W, strain CHS5, hits give low values 0.998 | S. cerevisiae deletion strains, locus YLR342W, strain FKS1 (second series), hits give low values 0.975 | S. cerevisiae deletion strains, locus YLR342W, strain FKS1, hits give low values 1.01 | S. cerevisiae deletion strains, locus YLR357W, strain rsc2, hits give low values 1.03 | S. cerevisiae deletion strains, locus YLR370C, strain arc18, hits give low values 1.01 | S. cerevisiae deletion strains, locus YLR371W, strain rom2, hits give low values 0.972 | S. cerevisiae deletion strains, locus YLR384C, strain iki3, hits give low values 0.996 | S. cerevisiae deletion strains, locus YLR418C, strain cdc73, hits give low values 0.993 | S. cerevisiae deletion strains, locus YML016C, strain PPZ1, hits give low values 0.993 | S. cerevisiae deletion strains, locus YML032C, strain rad52, hits give low values 0.975 | S. cerevisiae deletion strains, locus YML120C, strain ndi1, hits give low values 1.02 | S. cerevisiae deletion strains, locus YML124C, strain tub3, hits give low values 0.983 | S. cerevisiae deletion strains, locus YMR058W, strain fet3, hits give low values 1.01 | S. cerevisiae deletion strains, locus YMR078C, strain ctf18, hits give low values 0.988 | S. cerevisiae deletion strains, locus YMR125W, strain sto1, hits give low values 1 | S. cerevisiae deletion strains, locus YMR129W, hits give low values 1.01 | S. cerevisiae deletion strains, locus YMR205C, strain PFK2, hits give low values 0.985 | S. cerevisiae deletion strains, locus YMR223W, strain ubp8, hits give low values 0.966 | S. cerevisiae deletion strains, locus YMR231W, strain pep5, hits give low values 1 | S. cerevisiae deletion strains, locus YMR263W, strain SAP30, hits give low values 1.01 | S. cerevisiae deletion strains, locus YMR307W, strain GAS1, hits give low values 0.892 | S. cerevisiae deletion strains, locus YNL067W, strain RPL9B, hits give low values 0.999 | S. cerevisiae deletion strains, locus YNL071W, strain lat1, hits give low values 0.999 | S. cerevisiae deletion strains, locus YNL128W, strain TEP1, hits give low values 0.992 | S. cerevisiae deletion strains, locus YNL153C, strain GIM3, hits give low values 0.998 | S. cerevisiae deletion strains, locus YNL209W, strain ssb2, hits give low values 1 | S. cerevisiae deletion strains, locus YNL233W, strain BNI4, hits give low values 1 | S. cerevisiae deletion strains, locus YNL248C, strain rpa49, hits give low values 1.01 | S. cerevisiae deletion strains, locus YNL250W, strain rad50, hits give low values 0.992 | S. cerevisiae deletion strains, locus YNL271C, strain bni1, hits give low values 0.988 | S. cerevisiae deletion strains, locus YNL298W, strain CLA4, hits give low values 0.977 | S. cerevisiae deletion strains, locus YNL307C, strain MCK1, hits give low values 0.964 | S. cerevisiae deletion strains, locus YNL322C, strain KRE1 (second series), hits give low values 0.985 | S. cerevisiae deletion strains, locus YNL322C, strain KRE1, hits give low values 1.01 | S. cerevisiae deletion strains, locus YNR049C, strain mso1, hits give low values 1.01 | S. cerevisiae deletion strains, locus YNR052C, strain pop2, hits give low values 0.96 | S. cerevisiae deletion strains, locus YOL006C, strain TOP1, hits give low values 1.02 | S. cerevisiae deletion strains, locus YOL012C, strain htz1 0.957 | S. cerevisiae deletion strains, locus YOL147C, strain pex11, hits give low values 0.985 | S. cerevisiae deletion strains, locus YOR001W, strain rrp6, hits give low values 0.987 | S. cerevisiae deletion strains, locus YOR061W, strain CKA2, hits give low values 1.01 | S. cerevisiae deletion strains, locus YOR069W, strain VPS5, hits give low values 0.992 | S. cerevisiae deletion strains, locus YOR070C, strain gyp1, hits give low values 1.02 | S. cerevisiae deletion strains, locus YOR080W, strain dia2, hits give low values 1.01 | S. cerevisiae deletion strains, locus YOR083W, strain WHI5, hits give low values 1 | S. cerevisiae deletion strains, locus YOR106W, strain vam3, hits give low values 0.967 | S. cerevisiae deletion strains, locus YOR136W, strain idh2, hits give low values 0.972 | S. cerevisiae deletion strains, locus YOR144C, strain elg1, hits give low values 0.982 | S. cerevisiae deletion strains, locus YOR184W, strain ser1, hits give low values 0.962 | S. cerevisiae deletion strains, locus YOR265W, strain rbl2, hits give low values 1.01 | S. cerevisiae deletion strains, locus YOR270C, strain vph1, hits give low values 0.982 | S. cerevisiae deletion strains, locus YOR290C, strain snf2, hits give low values 0.984 | S. cerevisiae deletion strains, locus YOR316C, strain cot1, hits give low values 0.995 | S. cerevisiae deletion strains, locus YPL051W, strain arl3, hits give low values 0.978 | S. cerevisiae deletion strains, locus YPL055C, strain LGE1, hits give low values 0.996 | S. cerevisiae deletion strains, locus YPL078C, strain atp4, hits give low values 1.02 | S. cerevisiae deletion strains, locus YPL106C, strain sse1, hits give low values 1.06 | S. cerevisiae deletion strains, locus YPL240C, strain hsp82, hits give low values 1.01 | S. cerevisiae deletion strains, locus YPL241C, strain CIN2, hits give low values 1 | S. cerevisiae deletion strains, locus YPR119W, strain clb2, hits give low values 0.998 | S. cerevisiae deletion strains, locus YPR141C, strain kar3, hits give low values 0.994 | S. cerevisiae deletion strains, locus YPR163C, strain tif3, hits give low values 0.97 | S. cerevisiae deletion strains, locus YPR167C, strain met16, hits give low values 0.991 | S. cerevisiae deletion strains, strain wtn01, hits give low values 1 | S. cerevisiae strains, strain wild type, hits give low values 1
